The list is not random: actives were taken first. Their share in the collection is about 5.2%.
Tau FP inhib: blocks human tau fibril formation measured by polarization. P10636. K18 P301L tau heparin fibrillization, Alexa594 FP, 6 h. Potency, µM (top dose mostly 57.7 µM), for the others: at the top dose activity, negative = inhibition, most hits filed as inhibitors. actives 0.39% (n = 280,000). AID 1468; also: potency is read from the fitted curve at half-maximal effect; nearly all actives have a fitted effect of over 55% in size
Target sequence (P10636 561-689 P618L limits assumed): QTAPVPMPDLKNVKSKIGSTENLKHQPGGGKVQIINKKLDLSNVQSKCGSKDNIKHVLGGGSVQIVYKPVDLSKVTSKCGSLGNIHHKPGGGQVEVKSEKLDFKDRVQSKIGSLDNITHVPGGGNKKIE
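Quantitative HTS format: compounds meet 15 uM recombinant K18 P301L tau and Alexa 594-tau tracer in 100 mM sodium acetate pH 7; 20 uM heparin triggers fibrillization at 37 C over 6 hr; FP gives the signal.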
Coupling enz: coupling enzyme interference in Giardia aldolase counter-screen. coupling enzyme system counterscreen, AmpLite Red fluorescence. activity change, negative = inhibition, % at 58.2 µM, hits read low. actives 0.67% (n = 290,000); in the data active = activity change below about -30%
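Counterscreen lacking aldolase: glyceraldehyde-3-phosphate coupling-enzyme reagent preincubated 10 min at RT with compound (at 57.5 uM final), then substrate/coupling system with AmpLite Red added; fluorescence read at 525/598 nm after 20 min RT.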
Tau fluor counter: counter-screen for tau fibril formation inhibitors | tau K18 P301L Alexa594 fluorescence, heparin fibrillization | Potency, µM (highest dose often 57.7 µM), for inactives: at the top dose activity change, negative = decrease | actives 0.93% (n = 280,000); also: potency is read from the fitted curve at half-maximal effect; nearly all actives have a fitted effect of over 55% in size
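Human tau K18 P301L (15 uM unlabeled, 0.24 uM Alexa 594-labeled) in 100 mM sodium acetate pH 7 with 20 uM heparin, 6 hr at 37 C. ThT 30 uM added, 1 hr ambient; Alexa 594 FP and total fluorescence read at 555/632 nm.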
Sfp PPTase inh: Sfp phosphopantetheinyl transferase inhibition; Q9F4F7; Biochemical Sfp PPTase activity, qHTS; Potency, µM, for the others: largest response in the series, negative = inhibition, hits mostly inhibitors; actives 3.5% (n = 310,000); AID 1490;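 also: the enzyme is Sfp with the accession as filed and its product quenches rhodamine fluorescence; potency is read from the fitted curve at half-maximal effect; 0% = enzyme reaction without inhibitor and -100% = no enzyme wells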
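Sfp 15 nM + cpd, 15 min RT; start w/ rhodamine-CoA 5 uM, BHQ-2-YbbR 12.5 uM (final); 50 mM Hepes pH 7.6, 10 mM MgCl2, 0.01% NP-40, 0.01% BSA; read 525/598 nm at 0 and 30 min.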
Tau fibril ThT: blocks human tau fibril formation measured by thioflavin T | actives 2.1% (n = 270,000) | P10636 | AID 1460 | recombinant tau K18 P301L, heparin-induced fibrillization, ThT fluorescence | Potency, µM (titrated, usually from 57.4 µM), for the others: top-dose activity, negative = inhibition, usual class: inhibitors; also: potency is read from the fitted curve at half-maximal effect; nearly all actives have a fitted effect of over 55% in size
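Fibril formation assay: tau K18 P301L at 15 uM with trace Alexa 594 label, heparin inducer 20 uM, pH 7 sodium acetate buffer, 37 C for 6 hr; endpoint ThT signal.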
Numbers without * were called inactive; ? = inconclusive; . = not tested or not shown; [ ] = another dose, or the depositor's remark. Unless noted, calls follow the shape of the dose curve; as a rule, active = well fitted curve in the direction sought with a large enough effect; inconclusive = small, poorly fitted or top-dose-only effect, or another doubt; inactive = no such curve, though single readings can be large; an effect the other way counts as inactive or inconclusive. Unless noted, % is scaled to controls: 0 for no effect and ±100 for the full control effect.

SMILES | Tau FP inhib | Coupling enz | Tau fluor counter | Sfp PPTase inh | Tau fibril ThT
CCOc1cc(/C=C2/SC(=S)N(CC(=O)O)C2=O)ccc1OC(=O)c1cccs1 | 2% | 10 | 9% | 4.5µM* | ?
CCc1ccc(CNC(=O)Cc2ccc(NC(=O)N3CCSc4ncccc43)cc2)cc1 | 10% | . | -12% | . | -2%
COc1ccc(NC(=O)Nc2ccc(Cc3ccncc3)cc2)c(OC)c1 | ? | 1 | 25µM*[quencher] | -5% | ?
C#CCOc1ccc(C2C(C(=O)OC)=C(C)NC3=C2C(=O)c2ccccc23)cc1OCC (stereo not drawn) | -4% | . | 11µM*[quencher] | . | ?
CCOC(=O)c1cnc2ccc(Cl)cc2c1NCCN(C)C | 11% | -57* | 8% | -5% | 10%
c1ccc(CSc2ccc(-c3ccco3)nn2)cc1 | -2% | 0 | -9% | 32µM* | -18%
COc1ccc(-n2c(-c3ccc(Cl)cc3)cc3c2CC(C)(C)CC3=O)c(OC)c1 | 4% | . | -14% | . | -16%
O=c1oc2ccccc2nc1/C=C(O)/C=C/c1ccc(F)cc1 | 15% | 1 | 2% | 79µM* | 8%
O=C(O)c1cc([N+](=O)[O-])ccc1NCCCc1ccccc1 | 2% | -6 | -8% | -3% | 3.5µM*
CCCCOc1ccc(C(=O)N(Cc2ccc(N(C)C)cc2)Cc2ccco2)cc1 | 1% | . | -22% | . | ?
N#Cc1cccc(CS(=O)(=O)c2nc3ccccc3s2)c1 | ? | 1 | -7% | -10% | ?
Cc1cc(C)c(Cn2c(=O)n(CCCC(=O)NCc3ccc4c(c3)OCO4)c(=O)c3sccc32)c(C)c1 | 0% | . | -10% | . | -11%
COC(C(=O)C(O)C(C)O)C1Cc2cc3cc(OC4CC(OC5CC(O)C(O)C(C)O5)C(O)C(C)O4)c(C)c(O)c3c(O)c2C(=O)C1OC1CC(OC2CC(OC3CC(C)(O)C(O)C(C)O3)C(O)C(C)O2)C(O)C(C)O1 (stereo not drawn) | . | . | . | 1% | .
CCN(c1ccccc1)S(=O)(=O)c1ccc(NC(=O)c2nc(S(C)(=O)=O)ncc2Cl)cc1 | ? | . | -21% | 20µM* | ?
COC(=O)/C=C/C(=O)Nc1ccc(O)c(Cl)c1 | 12% | 0 | -26% | -19% | ?
Cc1cc(=O)n(CCO)c(O)c1C#N | -10% | -46* | -6% | -18% | -17%
CC(=O)c1ccccc1OC(=O)c1ccc([N+](=O)[O-])o1 | ? | -7 | -23% | -10% | 7.9µM*
C=CCc1cccc(/C=N/NC(=O)CCCNc2ccc(C)cc2)c1O | 11% | -7 | 11µM*[quencher] | 22% | ?
O=C(N=Nc1c(O)n(Cc2ccccc2)c2ccccc12)c1ccc(O)cc1 | -10% | -2 | ? | 8% | 14µM*
CC1=C(SCCC#N)S/C(=C2\SC(C)=C(SCCC#N)S2)S1 | ? | -2 | ? | 7.9µM* | 7.9µM*
O=C(CC1Nc2cccc3cccc(c23)NC1=O)Nc1ccccc1 (stereo not drawn) | 0% | -40* | 8% | 18µM* | 9%
Cc1ccc(S(=O)(=O)/C=C\C#N)cc1 | ? | 4 | -8% | 45µM* | ?
Fc1ccc(Nc2ncncc2-c2ccccc2C(F)(F)F)cc1 | . | -1 | . | 79µM* | .
Cc1ccc(NC(=S)Nc2cccc3cnccc23)cc1C | 7% | -44* | 9% | 40µM* | 6%
O=C(CSc1nnc(-c2cccnc2)n1Cc1ccco1)NCc1ccc2c(c1)OCO2 | 5% | 0 | 5% | -4% | 7%
SMILES | Tau FP inhib | Coupling enz | Tau fluor counter | Sfp PPTase inh | Tau fibril ThT
O=C(O)C1CCCCC1C(=O)Nc1nc(-c2ccc(Cl)s2)cs1 (stereo not drawn) | 7% | 8 | 21% | 22µM* | 18%
O=C1CCCc2c1sc1nc3n(c(=O)c21)CCCCC3 | 5% | 4 | -5% | -11% | -7%
CCc1ccc2occ(CC(=O)NCc3ccccc3)c2c1 | 2% | . | -17% | . | -8%
CCOC(=O)c1cccc(NC(=O)c2cc3c(=O)n(C)c4ccccc4c3n2C)c1 | 2% | . | -8% | . | -8%
Cc1ccc(S(=O)(=O)/N=C(\Sc2ccccc2)c2ccccc2)cc1 | ? | 2 | -6% | -20% | ?
CCN(c1ccc(C)cc1)S(=O)(=O)c1nnc(NC(=O)c2cccs2)s1 | -7% | . | 2% | . | 5%
Cc1ccc(C(=O)N/C(=C/c2ccco2)C(=O)NCC2CCCO2)cc1 (stereo not drawn) | 2% | 4 | -2% | 8% | -5%
COCCn1c(=O)c(-c2ccccc2)nc2cnc(Oc3ccccc3)nc21 | . | -2 | . | -73% | .
Cc1cc(NS(=O)(=O)c2ccc(Nc3nc(-c4sc(N)nc4C)cs3)cc2)no1 | ? | -11 | ? | 50µM* | 20µM*
CC(C)Oc1cccc(C(=O)NC(=S)Nc2ccc(N3CCN(C)CC3)cc2)c1 | ? | -4 | ? | 71µM* | ?
O=C(N/N=C\c1ccc(O)c([N+](=O)[O-])c1)C1COc2ccccc2O1 (stereo not drawn) | ? | 7 | -12% | -3% | 10µM*
O=c1c(-c2cccs2)nc2cnc(Oc3cccc(Cl)c3)nc2n1C1CC1 | . | -1 | . | -15% | .
N#Cc1cc2c(nc1SCc1ccccc1)CCCCC2 | -1% | 3 | -14% | -14% | 0%
CC1=NN(c2ccc(C)cc2)C(=O)/C1=C\C=C\c1ccccc1 | ? | 1 | 7.9µM*[quencher] | ? | 7.1µM*
Cn1c(=O)c2c(-c3cccc(Br)c3)n(CCO)cc2n(C)c1=O | 3% | . | 3% | . | 1%
CCOC(=O)c1ccc(NC(=O)NCCOCCn2c(=O)oc3ccccc32)cc1 | -16% | . | -25% | . | ?
O=C(O)c1cccc(-n2c(-c3cnccn3)n[nH]c2=S)c1 | -2% | 0 | 12% | 28µM* | 7%
CCCCC(=O)NCCc1c(Cc2ccccc2)[nH]c2ccccc12 | ? | 2 | ? | -6% | -15%
CCOC(=O)c1c(C)oc2nc(C)nc(NCCCN3CCN(c4cc(C)ccc4C)CC3)c12 | 4% | . | -3% | . | ?
CC(C)(C)c1ccc(-c2nnc3sc(-c4ccccn4)nn23)cc1 | ? | -4 | -22% | 45µM* | ?
S=c1[nH]nc(-c2cc(-c3ccccc3)n[nH]2)n1/N=C/C(Br)=C/c1ccccc1 | ? | 1 | ? | ? | 18µM*
O=C(Nc1ccc2nc(SCC(=O)N3CCOCC3)sc2c1)c1ccc(F)cc1 | -11% | . | -14% | . | -4%
Cc1ccnc(NS(=O)(=O)c2ccc(NC(=O)C(C)(C)Oc3ccc(Cl)cc3)cc2)n1 | 8% | . | -6% | . | -9%
